This is a sample that favours compounds with a hit; in the whole collection about 15% have one here.
DT40 TDP1 CPT: DT40-hTDP1 cell growth loss with CPT; Potency, µM (series often up to 46.2 µM), most hits filed as inhibitors; chicken DT40 Tdp1-/-;hTDP1 cells + 20 nM CPT, ATP luminescence, 48 h; 420,000 tested, 12% active; note: nearly all actives have a fitted effect of over 55% in size
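Cell growth measured by CellTiter-Glo luminescence after a minimum 48 h, 37 C compound exposure with 20 nM CPT in Tdp1-knockout DT40 cells stably expressing hTDP1, seeded 400/well; qHTS titration format.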
Gal4-VP16 FLuc: Gal4-VP16 reporter inhibition counter-screen. Drosophila S2 Gal4-VP16 UAS-luciferase, luminescence, 20 h. Potency, µM (series often up to 53.6 µM), usual class: inhibitors. 310,000 tested, 3.5% active;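 note: Gal4-VP16 expression switched on by copper sulfate through the metallothionein promoter; nearly all actives have a fitted effect of over 50% in size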
RORg inh: blocks mouse ROR gamma transcriptional activity. Potency, µM (series often up to 53.6 µM), hits mostly inhibitors. AID 2551. 310,000 tested, 5.4% active. Drosophila S2 Gal4-RORgamma UAS-luciferase reporter, 20 h; note: nearly all actives have a fitted effect of over 60% in size
Target sequence (P51450 whole entry, looked up, the tested form may be a part): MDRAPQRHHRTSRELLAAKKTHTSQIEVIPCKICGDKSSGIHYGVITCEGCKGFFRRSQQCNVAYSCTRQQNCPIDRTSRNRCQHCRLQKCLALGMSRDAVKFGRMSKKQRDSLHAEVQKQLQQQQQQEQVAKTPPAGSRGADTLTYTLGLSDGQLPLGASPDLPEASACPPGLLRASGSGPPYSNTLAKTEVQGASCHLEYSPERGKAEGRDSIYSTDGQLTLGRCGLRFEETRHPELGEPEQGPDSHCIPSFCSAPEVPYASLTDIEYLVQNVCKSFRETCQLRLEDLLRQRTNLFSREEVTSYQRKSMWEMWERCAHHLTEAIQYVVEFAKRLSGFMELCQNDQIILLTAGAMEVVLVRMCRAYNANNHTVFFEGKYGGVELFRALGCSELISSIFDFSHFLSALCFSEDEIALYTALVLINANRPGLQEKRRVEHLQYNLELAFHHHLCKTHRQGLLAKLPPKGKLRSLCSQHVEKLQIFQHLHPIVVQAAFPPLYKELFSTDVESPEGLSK
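A Gal4/UAS one-hybrid system in insect cells: metallothionein-promoter Gal4–ROR gamma fusion plus Photinus luciferase reporter. Copper sulfate 700 uM final, 20 hr ambient incubation, luminescent detection after 10 min with reagent.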
DT40 TDP1 no CPT: qHTS for Inhibitors of human tyrosyl-DNA phosphodiesterase 1 (TDP1): qHTS in cells in absence of CPT; DT40 Tdp1-/- hTDP1 cells, no CPT, ATP luminescence, 48 h; Potency, µM (highest dose often 46.2 µM), actives largely listed as inhibitors; 420,000 tested, 15% active; AID 686978, 2013; note: nearly all actives have a fitted effect of over 55% in size
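Chicken DT40 Tdp1-/- cells stably complemented with human TDP1 were seeded at 400 cells/well with DMSO in place of 20 nM camptothecin. After compound pinning, cells grew at least 48 hr at 37 °C; viability read by CellTiter-Glo luminescence.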
ALOX12 inh: ALOX12 (human) lipoxygenase inhibition. P18054. purified 12hLO, xylenol orange hydroperoxide absorbance. Potency, µM (highest dose often 108 µM), usual class: inhibitors. 580,000 tested, 1.1% active. AID 1671190
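Hydroperoxide product was detected by ferrous iron/xylenol orange as the 573 to 405 nm absorbance ratio. Arachidonic acid at 40 uM (final) was turned over for 30 min at room temperature by 150 nM human 12hLO, pH 7.0 Hepes buffer, after 15 min compound preincubation.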
ELG1 DNA repair: inhibitors of ELG1-dependent DNA repair in HEK293T cells; HEK293T ELG1-luciferase reporter, luminescence, 16 h; DNA damage induced by 5-fluorouridine; Potency, µM (titrated, usually from 46.1 µM), hits mostly inhibitors; 330,000 tested, 2.3% active; note: nearly all actives have a fitted effect of over 55% in size
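Step one: seed 2,000 cells per well. Step two: pin-transfer compound or DMSO alongside 5-fluorouridine. Step three: incubate 16 hr, 37 °C, 5% CO2. Step four: add ONE-Glo, wait 30 min, read luminescence.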
Hits are given with their value; 0 = inactive; ? = inconclusive; - = not tested or not shown; ! = not confirmed by another sample; [ ] = dose if it differs, or a comment. Calls come from the whole dose curve; as a rule, active = well fitted curve in the direction sought with a large enough effect; inconclusive = small, poorly fitted or top-dose-only effect, or another doubt; inactive = no such curve, though single readings can be large; an effect the other way counts as inactive or inconclusive.

SMILES	DT40 TDP1 CPT	Gal4-VP16 FLuc	RORg inh	DT40 TDP1 no CPT	ALOX12 inh	ELG1 DNA repair
Cc1cccc(N(C)C(=O)c2cnn(-c3ccccc3)c2C)c1	0	0	?	?	0	0
O=C(NCc1ccccc1)c1onc(CSc2ccccc2)c1C(=O)NCC1CC1	13µM	0	?	21µM	?	23µM
O=C(NCc1ccc(F)cc1)c1cc(C2CCCCN2C(=O)OCCF)on1 (stereo not drawn)	?	-	-	?	0	-
O=C(NC1=NCCS1)c1cccc(OC(F)F)c1	0	0	11µM	0	0	?
CCC1(C)Cc2nc3[nH]c(=S)n(-c4ccc(C)cc4)c(=O)c3cc2CO1 (stereo not drawn)	0	14µM	1.3µM	?	0	0
Cc1ccccc1NC(=S)N1CCCN(Cc2ccc(F)cc2)C1	0	0[10 µM]	0	0	?	0
Cc1cc(C)nc(SCc2cn3c(C)cccc3n2)n1	0	0	?	0	0	0
COc1cc(C(=O)NC(=S)Nc2ccc3c(c2)OCO3)cc(OC)c1OC	0	?	14µM	0	0	?
COc1ccc(-c2noc(CC3CCN(C(=O)c4ccccc4OC)CC3)n2)cc1	-	-	-	-	0	-
CCOc1ccc2oc(=O)cc(CN3CCN(Cc4ccc(F)cc4)CC3)c2c1	16.4µM	-	-	23.1µM	?	-
Cc1ccc(-c2nc3c(Cl)cc(C(F)(F)F)cn3c2Cc2ccccc2C(F)(F)F)cc1	0	-	-	0	?	-
CC(NC(=O)C(=O)c1c[nH]c2ccccc12)c1ccccc1 (stereo not drawn)	-	-	-	-	0	-
COc1ccc(CN2CCC([C@H]3[C@@H](OC)C(=O)N3C(C)C)CC2)cc1CN1CCCC1	-	-	-	-	0	-
COc1nccc(N2CCC(CC(=O)NCc3ccccc3F)CC2)n1	-	-	-	-	0	-
Cc1cc(N2CCCCCC2)n2nc(Cc3ccc(Cl)cc3)nc2n1	-	-	-	-	0	-
CCCc1cc(=O)n2nc(N3CCC(C(=O)N4CCN(c5ccc(OC)cc5)CC4)CC3)sc2n1	2.6µM	0	?	5.8µM	?	0
COc1cc([C@@H]2c3cc4c(cc3[C@@H](O[C@@H]3O[C@@H]5CO[C@@H](c6cccs6)O[C@@H]5[C@H](O)[C@@H]3O)[C@H]3COC(=O)[C@H]23)OCO4)cc(OC)c1O	-	-	-	-	0	-
CC(C)Cn1cnc2c(SCc3ccccc3Cl)nc(N)nc21	?	-	-	?	0	-
C/C(=N\NC(=S)NC1CCCCC1)c1ccc(Cl)c(Cl)c1	?	2.8µM	1.4µM	0	0	?
COc1ccc(CCN2C(=O)CN(C3CCCCCC3)C(=O)C2c2ccc(Cl)cc2)cc1OC (stereo not drawn)	?	-	-	18µM	0	-
O=C(CC1CCN(S(=O)(=O)c2ccccc2F)C1)NCc1ccccc1 (stereo not drawn)	-	-	-	-	0	-
COc1ccc(S(=O)(=O)c2nnn(-c3cccc(Cl)c3)c2N)cc1	11.6µM	0	0	20.6µM!	0	0
COc1cccc(CNC(=O)Nc2cccs2)c1	7.3µM	0	0	?	?	?
CCCCOc1c(CNC(C)c2ncccc2C)cccc1OC (stereo not drawn)	-	-	-	-	0	-
CC1CCCN(C(=O)CSc2c3c(nc4cc(Cl)ccc24)CCCC3)C1 (stereo not drawn)	21µM	-	-	12µM	0	-
SMILES	DT40 TDP1 CPT	Gal4-VP16 FLuc	RORg inh	DT40 TDP1 no CPT	ALOX12 inh	ELG1 DNA repair
COCCN(C)C[C@@H]1CN(c2cc(C)c3ccc(SC)cc3n2)C[C@@H]1CO	-	-	-	-	0	-
Cc1ccc(CC(=O)N(C)Cc2nc(-c3ccccc3)no2)cc1	-	-	-	-	0	-
CCc1cc(=O)n(CC(=O)Nc2cccc(SC)c2)c(N2CCOCC2)n1	-	-	-	-	0	-
COCC(=O)Nc1cc(C(=O)N2CCc3cc(OC)c(OC)cc3C2)c2c(c1)nc(C1CCC1)n2C	-	-	-	-	0	-
CCOC(=O)c1ccc(Oc2coc3cc(OCc4ccccc4)ccc3c2=O)cc1	-	-	-	-	0	-
Cc1cccc(C(=O)Nc2ccc(C(=O)/C=C/c3ccncc3)cc2)c1	?	13µM	?	?	?	?
NC(=O)c1ccc(NC(=O)Cn2ccc3ccc(Cl)cc32)cc1	-	-	-	-	0	-
O=c1n(-c2ccncc2)nc2n1CCN(Cc1cccc3ccccc13)C2	-	-	-	-	0	-
N=c1c(-c2nc3ccccc3[nH]2)cc(C(=O)c2cccs2)nn1-c1ccccc1	29µM	?	0	23µM	-	?
O=C(NCc1ccncc1)c1cc(S(=O)(=O)C2CCS(=O)(=O)C2)ccc1F (stereo not drawn)	-	-	-	-	0	-
Cc1ccc(CN(C)C(=O)Cc2c(C)nc3ccccc3c2C)o1	-	-	-	-	0	-
O=c1cc(N2CCC(Cc3ccccc3)CC2)[nH]c(=O)n1C1CCCCC1	?	0	0	16.4µM	0	0
COc1ccc2[nH]c(C)c(C(=O)CN3CCOCC3)c2c1	0	0	0	0	0	0
COC(=O)c1ccc2nc(-c3cccc(Br)c3)c(Cc3ccccc3)n2c1	?	-	-	23.1µM	0	-
C#CCn1c(C2CC(=O)N(c3ccc(OCC)cc3)C2)nc2ccccc21 (stereo not drawn)	?	-	-	?	0	-
Cc1ccc(S(=O)(=O)N(C)C)cc1NC(=O)c1cc(-c2ccncc2)nc2ccccc12	?	-	-	4.11µM	0	?
Cc1nc(-c2c(-c3ccc(O)cc3O)noc2C(F)(F)F)cs1	18µM	?	0	16µM	0	?
CCN(CC)c1ccc(CNc2nc3ccccc3n2CCN2CCCCC2)cc1	4.61µM	?	8.91µM	?	?	0
COc1cccc(C(C)(O)c2nc(-c3cccs3)cs2)c1 (stereo not drawn)	?	-	-	?	4.5µM	-
Cc1nn(-c2ccccc2)c(N2CCCC2)c1/C=N/NC(=S)Nc1cc(C(F)(F)F)ccc1Cl	?	2.8µM	1.8µM	?	?	0
S=c1[nH]ncn1NCc1ccc(Cl)cc1Cl	0	?	6.31µM	0	0	0
C=C1[C@@H](O)[C@H](Cc2ccccc2)N(Cc2ccccc2Br)S1(=O)=O	21µM	-	-	18µM	0	-
Cn1cc(S(=O)(=O)N2CCCC(C(=O)Nc3ccn(Cc4ccc(Cl)c(Cl)c4)n3)C2)cn1 (stereo not drawn)	-	-	-	-	0	-

High-throughput results: PubChem, National Center for Advancing Translational Sciences (NCATS)
